Source: PubChem BioAssay
Shown are actives, neighbours in structure and some others; about 0.85% of the full set was active somewhere.
GLS inh: inhibitors of human glutaminase (GLS). actives 0.21% (n = 410,000). AID 624170. Potency, µM (top dose mostly 45.5 µM), without a hit: top-dose activity change, negative = inhibition, actives largely listed as inhibitors. GLS enzymatic activity, qHTS titration. O94925
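Read-out is an Amplex red fluorescence increase coupled through glutamate oxidase and HRP, measured before and after 30 min room-temperature incubation. hKGA is in 45 mM KH2PO4 (pH 8.2) with 0.02% Tween-20; glutamine added as 1mM solution.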
BLM inh: Bloom syndrome helicase (human) inhibition; P54132; recombinant BLM DNA unwinding, fluorescence dequenching; Potency, µM (highest dose often 56.1 µM), without a hit: at the highest dose activity change, negative = inhibition, usual class: inhibitors; actives 0.2% (n = 350,000); AID 2528;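 further: plate controls were vehicle for no effect and no enzyme for full effect; nearly all actives have a fitted effect of over 35% in size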
RECQ1 inh-1: inhibitors of human RECQ1 DNA helicase. Potency, µM (highest dose often 57.3 µM), without a hit: top-dose activity, negative = inhibition, usual class: inhibitors. P46063. actives 0.54% (n = 240,000). AID 2549. RECQ1 DNA unwinding, red fluorescence kinetic read;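 further: plate controls were vehicle for no effect and no enzyme for full effect; nearly all actives have a fitted effect of over 30% in size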
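RECQ1T1 50 nM; forked duplex (20 bp + 30-nt ss tails) 200 nM, ATP 2 mM final; pH 8.0, 2 mM MgCl2, 2.5 ug/ml poly(dI-dC); 15 min compound preincubation; discontinuous kinetic read over 2 h at RT.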
TDP1 block: blocks human tyrosyl-DNA phosphodiesterase 1. actives 0.28% (n = 350,000). recombinant TDP1, AlphaScreen DNA substrate cleavage. Q9NUW8. Potency, µM (highest dose often 130 µM), inactives show at the highest dose activity change, negative = inhibition, hits mostly inhibitors; further: nearly all actives have a fitted effect of over 40% in size
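Here, a 5' biotin and 3' phosphotyrosine-FITC DNA oligonucleotide reports Tdp1 activity: intact substrate bridges AlphaScreen beads, while cleavage leaves a 3' phosphate and drops signal. All incubations at room temperature.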
Tb PGK inh: inhibitors of T. brucei phosphoglycerate kinase; PGK/GAPDH coupled, Kinase-Glo luminescence, 60 min; actives 0.043% (n = 380,000); P07378; Potency, µM (highest dose often 57.5 µM), for inactives: at the highest dose activity change, negative = inhibition, hits mostly inhibitors; further: nearly all actives have a fitted effect of over 60% in size
Target sequence (P07378 whole entry, looked up): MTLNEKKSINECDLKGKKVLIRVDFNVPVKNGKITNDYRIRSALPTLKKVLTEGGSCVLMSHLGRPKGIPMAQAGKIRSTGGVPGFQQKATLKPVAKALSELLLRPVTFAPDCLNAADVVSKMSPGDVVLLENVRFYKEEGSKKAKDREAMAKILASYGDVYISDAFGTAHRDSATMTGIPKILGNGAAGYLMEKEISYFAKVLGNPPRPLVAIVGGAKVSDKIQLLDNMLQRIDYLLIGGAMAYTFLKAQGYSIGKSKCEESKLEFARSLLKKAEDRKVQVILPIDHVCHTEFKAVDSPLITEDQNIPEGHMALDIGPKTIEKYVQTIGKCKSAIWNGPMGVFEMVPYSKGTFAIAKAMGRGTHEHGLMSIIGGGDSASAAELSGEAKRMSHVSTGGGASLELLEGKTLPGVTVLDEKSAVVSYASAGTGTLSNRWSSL
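Luminescent ATP detection (Kinase-Glo Plus) follows a 60-minute room-temperature incubation, with wells lacking PGK as controls. Buffer: 100 mM TEA (pH 7.6), 5 mM MgCl2, 0.01% Tween-20. Coupling enzyme GAPDH (100 nM final) supplies unstable 1,3-BPG in-well.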
APE1 inh: APE1 (human) endonuclease inhibition; P27695; recombinant APE1, TAMRA/BHQ-2 abasic DNA cleavage fluorescence; Potency, µM (highest dose often 65.8 µM), inactives show at the top dose activity change, negative = inhibition, usual class: inhibitors; actives 0.35% (n = 350,000); AID 2517;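 further: plate controls were vehicle for no effect and reference inhibitor for full effect; nearly all actives have a fitted effect of over 55% in size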
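Step 1: APE1 (0.75 nM) with compound, 15 min RT. Step 2: add 50 nM fluorophore/quencher THF duplex. Step 3: three fluorescence reads 60 s apart (525/598 nm); read 3 minus read 1 = reaction progress.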
RECQ1 inh conf: confirmation of human RECQ1 helicase inhibitors; Potency, µM (series often up to 229 µM), without a hit: at the top dose activity change, negative = inhibition, usual class: inhibitors; shares compounds with RECQ1 inh-1; AID 2708; actives 28% (n = 610); RECQ1 helicase DNA unwinding, fluorescence; further: nearly all actives have a fitted effect of over 45% in size
ADP FP counter: displaces ADP in a fluorescence polarization counter-screen for RECQ1 hits; shares compounds with RECQ1 inh-1; ADP fluorescence polarization displacement counterscreen; Potency, µM (top dose mostly 228 µM), inactives show at the highest dose activity change, negative = inhibition, usual class: inhibitors; actives 27% (n = 530); further: nearly all actives have a fitted effect of over 45% in size
RECQ1 inh-2: confirmation of human RECQ1 helicase inhibitors; actives 15% (n = 1,100); recombinant RECQ1 DNA unwinding, red fluorescence; shares compounds with RECQ1 inh-1; Potency, µM (top dose mostly 119 µM), inactives show top-dose activity, negative = inhibition, most hits filed as inhibitors; further: nearly all actives have a fitted effect of over 50% in size
Active calls of the source: *; i = inactive; ? = inconclusive; / = no result given; [ ] = dose if it differs, or a comment. The call rests on the fitted dose curve; in most records, active means well fitted curve in the direction sought with a large enough effect; inconclusive means small, poorly fitted or top-dose-only effect, or another doubt; inactive means no such curve, though single readings can be large; an effect the other way counts as inactive or inconclusive. Unless noted, on the % scale 0 is the no-effect control and ±100 the full control effect; potency means the concentration at half of the fitted maximal effect.

SMILES	GLS inh	BLM inh	RECQ1 inh-1	TDP1 block	Tb PGK inh	APE1 inh	RECQ1 inh conf	ADP FP counter	others
CCn1cnc2c(Nc3ccc(CC(=O)N=C(N)N)cc3)nc(C#N)nc21	/	/	/	-3.0%	/	/	/	/
CCOc1ccccc1NC(=O)CN(C)S(=O)(=O)c1cnc[nH]1	-4.8%	-1.2%	15.8µM*	-0.5%	-1.9%	-3.1%	-1.0%[114 µM]	7.6%[91.9 µM]	RECQ1 inh-2=-1.8%
CCOc1ccccc1-c1nnc2n1N=C(c1cc(OC)ccc1OC)CS2	/	1.8%	4.5%	12.7%	/	-4.8%	/	/
Cc1ccccc1OCCCCc1c(C)n[nH]c1C	-1.3%	-2.6%	?	5.9%	-4.7%	-0.8%	/	/	RECQ1 inh-2=-13.9%
ICCc1ccccc1	/	/	1.0%	-3.7%	/	4.2%	/	/
CCCCNc1nc2c(c(=O)n(Cc3ccc(Cl)cc3)c(=O)n2C)n1C	-26.3%	-6.9%	/	7.4%	-3.7%	/	/	/
O=C(Nc1ccccc1-c1ccccc1)c1ccccc1	2.5%	0.8%	/	/	-0.6%	-2.6%	/	/
CSc1cc2c(s1)c1cnn(Cc3cccc(O)c3)c(=O)c1n2C	/	/	/	0.8%	/	/	/	/
CC1=Nc2ccccc2N=C(NC(=O)CSc2nnnn2-c2ccccc2)C1c1ccccc1 (configuration not stated)	7.2%	-10.8%	3.0%	3.1%	-6.6%	13.7%	0.3%	0.8%
CCN1C(=O)[C@@H]2[C@H]3C(=CC[C@@H]2C1=O)C1(OCCCO1)[C@H]1O[C@@H]1[C@H]3O	/	-9.3%[12.4 µM]	-12.9%[11.5 µM]	-4.8%[21 µM]	/	-6.9%[12.4 µM]	/	/
COc1ccc(C2=Nn3c(nnc3-c3cccc(OC)c3OC)SC2)c(OC)c1	/	-6.4%	i	9.1%	/	-2.9%	/	/
C=CCNC(=O)c1cc2c(=O)c3ccccc3oc2nc1C	-1.7%	-1.4%	28.2µM*	2.7%	7.3%	-11.8%	/	/	RECQ1 inh-2=-9.9%
CCC(=O)N1C2=C(c3ccccc3[C@@H]1CC(=O)Nc1ccc3ccccc3c1)[C@@H]1C(=O)N(c3ccccc3)C(=O)[C@@H]1[C@H](C)C2	/	1.6%[12.4 µM]	2.5%[11.5 µM]	16.7%[12.3 µM]	/	-3.1%[12.4 µM]	/	/
CCn1c(=O)c(C(=O)NNS(=O)(=O)c2ccc(C)cc2)c(O)c2ccccc21	-14.3%	-6.7%	-6.7%	1.4%	0.4%	-2.5%	/	/
COc1cc(NCCCCC(C)N)c2nccc(C)c2c1 (configuration not stated)	6.9%	/	/	/	6.2%	/	/	/
CSCC[C@H](N)C(=O)N[C@@H](C)C(=O)NCC(=O)N[C@@H](CCCN=C(N)N)C(=O)N[C@@H](CO)C(=O)NCC(=O)N[C@@H](CC(=O)O)C(=O)N[C@@H](CO)C(=O)N[C@@H](CC(=O)O)C(=O)N[C@@H](CCC(=O)O)C(=O)N[C@@H](CC(=O)O)C(=O)N[C@@H](CC(C)C)C(=O)N[C@@H](CC(C)C)C(=O)N[C@@H](CCCCN)C(=O)N[C@@H](C)C(=O)N[C@H](C(=O)O)C(C)C	/	-1.0%	-7.1%	10.8%	/	?	/	/
Cc1nnc(SCC(=O)N2N=C(c3ccc(Cl)cc3)CC2c2ccco2)[nH]c1=O (configuration not stated)	-9.5%	-9.8%	31.6µM*	0.0%	-12.5%	-12.3%	/	/	RECQ1 inh-2=-29.9%
